Results: PubChem BioAssay (Tox21)
The source made the active and inactive calls. Unless noted, the call rests on the fitted dose curve; in most records, active means well fitted curve in the direction sought with a large enough effect in the repeat runs; inconclusive means weak or mixed curves; inactive means no such curve, though single readings can be large; an effect the other way counts as inactive or inconclusive.

How the values were obtained:
[1] = qHTS assay to test for compound auto fluorescence at 535 nm (green) in HEK293 cells (AID 720680)
[2] = qHTS assay to test for compound auto fluorescence at 460 nm (blue) in HEK293 cell free culture (AID 720681); further: potency means the concentration at half of the fitted maximal effect
Procedure, shortened: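 Blue fluorescence (Ex 405/Em 460 nm, triamterene-equivalent) was read immediately after pin transfer of compound or DMSO into medium (DMEM, 10% FBS) without cells.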

[3] = qHTS assay to test for compound auto fluorescence at 535 nm (green) in HEK293 cell free culture (AID 720682)
Procedure, shortened: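 Cell-free medium (DMEM, 10% FBS) receives compound or DMSO by pintool. Plate read directly at Ex 485/Em 535 nm. Signal converted to fluorescein equivalency.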

[4] = qHTS assay to test for compound auto fluorescence at 590 nm (red) in HEK293 cell free culture (AID 720683)
Procedure, shortened: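 Red-channel autofluorescence of compounds in culture medium (DMEM, 10% FBS), no cells, measured at 540/590 nm. Rose Bengal sodium is the reference fluorophore for equivalence.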

[5] = qHTS assay to test for compound auto fluorescence at 590 nm (red) in HepG2 cell free culture (AID 720684)
Procedure, shortened: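 No cells present: MEM + 10% FBS only. Compound pinned in, red label read (540/590 nm). Activity = fluorescence equivalent to Rose Bengal sodium.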

[6] = qHTS assay to test for compound auto fluorescence at 460 nm (blue) in HepG2 cell free culture (AID 720685); further: potency means the concentration at half of the fitted maximal effect
Procedure, shortened: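 Cell-free plates of MEM plus 10% FBS received 23 nL compound or DMSO vehicle; blue-channel (405/460 nm) intensity scored against triamterene as reference fluorophore.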

[7] = qHTS assay to test for compound auto fluorescence at 535 nm (green) in HepG2 cell free culture (AID 720686)
[8] = qHTS assay to test for compound auto fluorescence at 460 nm (blue) in HepG2 cells (AID 720687); further: potency means the concentration at half of the fitted maximal effect
Procedure, shortened: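 Blue-channel autofluorescence (Ex/Em 405/460 nm, triamterene-equivalent) was measured after 1 hr compound exposure at 37 C, 5% CO2. Cells were HepG2, plated overnight at 37 C in MEM plus 10% FBS.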

[9] = target: Glucocorticoid receptor (Homo sapiens) (UniProt P04150); experiment: qHTS assay to identify small molecule agonists of the glucocorticoid receptor (GR) signaling pathway (AID 720691; active means well fitted activation curve with a large enough effect in the signal ratio in the repeat runs, not every such curve was filed as active; inconclusive means weak or mixed curves, or effect the other way; inactive means no such curve, though single readings can be large or run the other way; the % refers to the signal ratio; further: potency means the concentration at half of the fitted maximal effect)
Sequence of Glucocorticoid receptor (Homo sapiens) (P04150 whole entry, looked up): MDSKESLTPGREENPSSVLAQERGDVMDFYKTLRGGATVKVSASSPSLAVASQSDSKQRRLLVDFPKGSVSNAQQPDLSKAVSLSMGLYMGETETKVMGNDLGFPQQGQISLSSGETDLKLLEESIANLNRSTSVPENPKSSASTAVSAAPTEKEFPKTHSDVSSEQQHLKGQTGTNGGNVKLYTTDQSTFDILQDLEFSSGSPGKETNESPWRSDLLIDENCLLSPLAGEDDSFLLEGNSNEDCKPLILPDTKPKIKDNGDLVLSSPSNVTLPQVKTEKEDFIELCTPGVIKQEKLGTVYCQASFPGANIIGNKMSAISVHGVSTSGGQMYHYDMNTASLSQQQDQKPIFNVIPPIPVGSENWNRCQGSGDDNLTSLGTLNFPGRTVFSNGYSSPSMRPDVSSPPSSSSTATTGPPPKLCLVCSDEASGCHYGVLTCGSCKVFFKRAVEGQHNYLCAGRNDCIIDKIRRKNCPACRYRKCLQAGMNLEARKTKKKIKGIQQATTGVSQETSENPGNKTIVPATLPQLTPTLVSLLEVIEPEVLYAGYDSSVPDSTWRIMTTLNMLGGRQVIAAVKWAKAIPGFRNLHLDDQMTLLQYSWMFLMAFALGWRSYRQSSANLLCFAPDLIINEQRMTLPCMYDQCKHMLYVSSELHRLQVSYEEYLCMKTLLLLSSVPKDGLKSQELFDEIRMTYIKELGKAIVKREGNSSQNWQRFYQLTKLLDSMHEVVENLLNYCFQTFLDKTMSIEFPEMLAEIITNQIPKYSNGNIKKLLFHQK
Procedure, shortened: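 Cells: GR-bla HeLa, endogenous GR with stably integrated GRE-beta-lactamase reporter. Treatment 18 h, 37 C, compounds delivered in DMSO. Detection via LiveBLAzer B/G FRET substrate, 2 h RT, fluorescence intensity.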

[10] = target: Glucocorticoid receptor (Homo sapiens) (UniProt P04150); experiment: qHTS assay to identify small molecule antagonists of the glucocorticoid receptor (GR) signaling pathway (AID 720692; active means well fitted inhibition curve with a large enough effect in the signal ratio in the repeat runs, not every such curve was filed as active; inconclusive means weak or mixed curves, or effect the other way; inactive means no such curve, though single readings can be large or run the other way; the % refers to the signal ratio; further: potency means the concentration at half of the fitted maximal effect)
Procedure, shortened: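 Quantitative HTS in antagonist format: HeLa cells expressing endogenous GR and a stably integrated GRE-bla reporter, stimulated with 5 nM dexamethasone (final) alongside test compounds for 18 h.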

[11] = qHTS assay for identifying genotoxic compounds that show differential cytotoxicity against isogenic chicken DT40 cell lines with known DNA damage response pathways - wild type cell line (AID 743012); further: nearly all actives have a fitted effect of over 60% in size; further: potency means the concentration at half of the fitted maximal effect
Procedure, shortened: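 Luminescent ATP viability signal (CellTiter-Glo, 30 min RT) recorded after wild type DT40 cells were incubated with compounds for 40 h at 37 C/5% CO2.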

[12] = qHTS assay for identifying genotoxic compounds that show differential cytotoxicity against isogenic chicken DT40 cell lines with known DNA damage response pathways - Rev3 mutant cell line (AID 743014); further: nearly all actives have a fitted effect of over 55% in size; further: potency means the concentration at half of the fitted maximal effect
[13] = qHTS assay for identifying genotoxic compounds that show differential cytotoxicity against isogenic chicken DT40 cell lines with known DNA damage response pathways - Rad54/Ku70 mutant cell line (AID 743015); further: nearly all actives have a fitted effect of over 60% in size; further: potency means the concentration at half of the fitted maximal effect
[14] = qHTS assay to identify small molecule antagonists of the androgen receptor (AR) signaling pathway - cell viability counter screen (AID 743033; further: nearly all actives have a fitted effect of over 45% in size; further: potency means the concentration at half of the fitted maximal effect)
[15] = target: Androgen receptor (Homo sapiens) (UniProt P10275); experiment: qHTS assay to identify small molecule agonists of the androgen receptor (AR) signaling pathway using the MDA cell line (AID 743040; further: nearly all actives have a fitted effect of over 20% in size)
Sequence of Androgen receptor (Homo sapiens) (P10275 whole entry, looked up): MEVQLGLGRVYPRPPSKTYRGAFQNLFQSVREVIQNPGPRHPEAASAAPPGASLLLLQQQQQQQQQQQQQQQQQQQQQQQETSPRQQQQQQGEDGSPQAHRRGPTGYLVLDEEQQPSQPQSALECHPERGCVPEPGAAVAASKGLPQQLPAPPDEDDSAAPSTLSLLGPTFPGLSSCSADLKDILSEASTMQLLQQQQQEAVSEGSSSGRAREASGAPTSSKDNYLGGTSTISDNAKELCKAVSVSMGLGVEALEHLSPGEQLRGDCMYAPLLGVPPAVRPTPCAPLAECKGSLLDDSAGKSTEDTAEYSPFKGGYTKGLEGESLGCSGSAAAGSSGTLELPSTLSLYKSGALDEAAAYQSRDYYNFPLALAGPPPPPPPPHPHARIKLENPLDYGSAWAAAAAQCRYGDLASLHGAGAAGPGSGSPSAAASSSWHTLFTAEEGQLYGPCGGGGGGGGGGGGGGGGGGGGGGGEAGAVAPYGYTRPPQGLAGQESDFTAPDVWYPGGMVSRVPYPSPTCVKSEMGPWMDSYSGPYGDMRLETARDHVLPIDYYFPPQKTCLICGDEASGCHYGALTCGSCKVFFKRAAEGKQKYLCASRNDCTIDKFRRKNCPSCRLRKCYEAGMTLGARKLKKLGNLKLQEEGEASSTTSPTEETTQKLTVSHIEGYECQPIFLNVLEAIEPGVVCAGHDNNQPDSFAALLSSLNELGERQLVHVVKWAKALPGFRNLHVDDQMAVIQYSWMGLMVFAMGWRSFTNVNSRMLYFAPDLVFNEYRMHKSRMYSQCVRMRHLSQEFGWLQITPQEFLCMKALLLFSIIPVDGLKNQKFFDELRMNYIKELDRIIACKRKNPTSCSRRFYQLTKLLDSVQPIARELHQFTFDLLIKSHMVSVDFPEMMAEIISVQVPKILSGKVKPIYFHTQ
Procedure, shortened: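 Stable MMTV-luciferase reporter in MDA-kb2 cells; note the promoter carries GR as well as AR response elements. 16 h compound treatment, 37C, 0% CO2; ONE-Glo luminescence endpoint.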

[16] = target: Androgen receptor (Homo sapiens) (UniProt P10275); experiment: qHTS assay to identify small molecule antagonists of the androgen receptor (AR) signaling pathway using the MDA cell line (AID 743042; further: nearly all actives have a fitted effect of over 55% in size)
Procedure, shortened: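 Antagonist mode: compounds plus R1881 agonist added to MDA-kb2 AR-luc cells, incubated 16 h at 37C. Luciferase reporter luminescence quantified, with multiplexed CellTiter-Fluor readout for cell viability.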

[17] = qHTS assay to identify small molecule antagonists of the glucocorticoid receptor (GR) signaling pathway - cell viability counter screen (AID 720693); further: nearly all actives have a fitted effect of over 55% in size
[18] = qHTS assay to identify small molecule antagonists of the androgen receptor (AR) signaling pathway using the MDA cell line - cell viability counter screen (AID 743041; further: nearly all actives have a fitted effect of over 45% in size)
Procedure, shortened: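 Using the breast carcinoma line MDA-kb2 AR-luc, test chemicals were co-incubated with R1881 for 16 h; CellTiter-Fluor reagent, added at 15.5 h, provided a fluorescence measure of live cells.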

[19] = target: Androgen receptor (Homo sapiens) (UniProt P10275); experiment: qHTS assay to identify small molecule antagonists of the androgen receptor (AR) signaling pathway (AID 743035; active means well fitted inhibition curve with a large enough effect in the signal ratio in the repeat runs, not every such curve was filed as active; inconclusive means weak or mixed curves, or effect the other way; inactive means no such curve, though single readings can be large or run the other way; the % refers to the signal ratio; further: potency means the concentration at half of the fitted maximal effect)
Procedure, shortened: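 Quantitative HTS of the Tox21 10K library used HEK293 AR-UAS-bla cells stimulated with R1881 alongside compound for 16 h at 37C, followed by beta-lactamase FRET detection (LiveBLAzer B/G, 2 h, RT).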

[20] = target: Androgen receptor (Homo sapiens) (UniProt P10275); experiment: qHTS assay to identify small molecule agonists of the androgen receptor (AR) signaling pathway (AID 743036; active means well fitted activation curve with a large enough effect in the signal ratio in the repeat runs, with a control signal flat, not every such curve was filed as active; inconclusive means weak or mixed curves, or effect the other way; inactive means no such curve, though single readings can be large or run the other way; the % refers to the signal ratio)
Procedure, shortened: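 AR-bla HEK293 cells, 2,000/well; 4 h preincubation 37C/5% CO2; compound (DMSO) 16 h at 37C; LiveBLAzer B/G FRET substrate 2 h RT; fluorescence intensity read-out.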
On the % scale 0 is the no-effect control and ±100 the full control effect; tags describe the fitted curve by direction and shape or compound fluorescence and quenching.

O=c1cc(-c2ccccc2)oc2cc(O)cc(O)c12
inactive: outcome [1] | Potency [2] | outcome [3] | outcome [4] | outcome [5] | Potency [6] | outcome [7] | Potency [8] | Potency [9] | Potency [14] | outcome [15] | Potency [16]
active: Potency [10] 19.5 µM | Potency [11] 54.5 µM | Potency [12] 48.6 µM | Potency [13] 24.3 µM

Cc1ccc(OC(=O)c2ccccc2O)cc1
inactive: outcome [1] | Potency [2] | outcome [3] | outcome [4] | outcome [5] | Potency [6] | outcome [7] | Potency [8] | Potency [9] | Potency [17] | Potency [11] | Potency [12] | Potency [14] | Potency [18]

Brc1cc(Br)c(Oc2cc(Br)c(Br)cc2Br)cc1Br
inactive: outcome [1] | Potency [2] | outcome [3] | outcome [4] | outcome [5] | Potency [6] | outcome [7] | Potency [8] | Potency [17] | Potency [11]

Nc1ccc(N=Nc2ccccc2)c(N)c1
inactive: outcome [1] | Potency [2] | outcome [3] | outcome [4] | outcome [5] | Potency [6] | outcome [7] | Potency [8] | Potency [9] | Potency [17] | Potency [14] | Potency [18]
active: Potency [11] 53.3 µM | Potency [12] 53.3 µM

C=C(C)[C@@H]1CCC2=CCC[C@@H](C)[C@]2(C)C1
inactive: outcome [1] | Potency [2] | outcome [3] | outcome [4] | outcome [5] | Potency [6] | outcome [7] | Potency [8] | Potency [9] | Potency [17] | Potency [14] | Potency [19] | outcome [20] | outcome [15] | Potency [16]
active: Potency [11] 27.3 µM | Potency [12] 27.3 µM | Potency [13] 15.4 µM

C[C@@H]1CN(CCCn2c3ccccc3c3ccccc32)C[C@H](C)N1
active: Potency [11] 9.44 µM | Potency [12] 7.5 µM | Potency [13] 9.44 µM
inactive: outcome [1] | Potency [2] | outcome [3] | outcome [4] | outcome [5] | Potency [6] | outcome [7] | Potency [8] | Potency [17]

C=C1C[C@@]23CC[C@H]4[C@@](C)(CCC[C@@]4(C)C(=O)O[C@@H]4O[C@H](CO)[C@@H](O)[C@H](O)[C@H]4O)[C@@H]2CC[C@]1(O[C@@H]1O[C@H](CO)[C@@H](O)[C@H](O[C@@H]2O[C@H](CO)[C@@H](O)[C@H](O)[C@H]2O)[C@H]1O[C@@H]1O[C@H](CO)[C@@H](O)[C@H](O)[C@H]1O)C3
inactive: outcome [1] | Potency [2] | outcome [3] | outcome [4] | outcome [5] | Potency [6] | outcome [7] | Potency [8] | Potency [9] | Potency [17] | Potency [11] | Potency [12] | Potency [13] | Potency [14] | Potency [19] | outcome [20] | outcome [15] | Potency [18] | Potency [16]

Cc1ccc(C(C)(C)O)cc1
inactive: outcome [1] | Potency [2] | outcome [3] | outcome [4] | outcome [5] | Potency [6] | outcome [7] | Potency [8] | Potency [9] | Potency [10] | Potency [17] | Potency [12] | Potency [13] | Potency [14] | Potency [18]

O=[N+]([O-])c1ccc(Nc2ccc(Nc3ccccc3)c(S(=O)(=O)O)c2)c([N+](=O)[O-])c1
inactive: outcome [1] | Potency [2] | outcome [3] | outcome [4] | outcome [5] | Potency [6] | outcome [7] | Potency [8] | Potency [9] | Potency [17] | Potency [11] | Potency [12] | Potency [13] | Potency [14] | Potency [18]

O=C1NC(=O)c2cc([N+](=O)[O-])ccc21
inactive: outcome [1] | Potency [2] | outcome [3] | outcome [4] | outcome [5] | Potency [6] | outcome [7] | Potency [8] | Potency [9] | Potency [17] | Potency [11] | Potency [12] | Potency [13] | Potency [14] | Potency [19] | outcome [15] | Potency [18] | Potency [16]

CC(C)C(O)(c1ccc(OC(F)(F)F)cc1)c1cncnc1 (centres undefined)
inactive: outcome [1] | Potency [2] | outcome [3] | outcome [4] | outcome [5] | Potency [6] | outcome [7] | Potency [8] | Potency [9] | Potency [17] | Potency [14] | Potency [18]
active: Potency [11] 48.4 µM | Potency [12] 27.2 µM | Potency [13] 48.4 µM

Cc1ccccc1N=C(N)Nc1ccccc1C
inactive: outcome [1] | Potency [2] | outcome [3] | outcome [4] | outcome [5] | Potency [6] | outcome [7] | Potency [8] | Potency [9] | Potency [17] | Potency [14] | Potency [18]
active: Potency [12] 30.1 µM

O=C=Nc1cccc(C(F)(F)F)c1
active: Potency [19] 48.6 µM
inactive: outcome [1] | Potency [2] | outcome [3] | outcome [4] | outcome [5] | Potency [6] | outcome [7] | Potency [8] | Potency [9] | Potency [17] | outcome [20] | outcome [15] | Potency [18] | Potency [16]

O=C(/C=C/c1ccc(O)c(O)c1)O[C@@H]1C[C@@](OC(=O)/C=C/c2ccc(O)c(O)c2)(C(=O)O)C[C@@H](O)[C@@H]1O
inactive: outcome [1] | Potency [2] | outcome [3] | outcome [4] | outcome [5] | Potency [6] | outcome [7] | Potency [8] | Potency [9] | Potency [10] | Potency [17] | Potency [12] | Potency [13] | Potency [14] | Potency [18]

COc1ccccc1NC(=O)c1cc2ccccc2cc1O
inactive: outcome [1] | outcome [3] | outcome [4] | outcome [5] | outcome [7] | Potency [9] | outcome [20] | outcome [15]
active: Potency [2] 44.7 µM | Potency [6] 39.8 µM [fluorescent] | Potency [8] 39.8 µM [fluorescent] | Potency [10] 38.9 µM | Potency [11] 43.3 µM | Potency [12] 48.6 µM | Potency [13] 30.6 µM | Potency [14] 13.8 µM

OC[C@H]1O[C@@H](n2cnc3c(=S)nc[nH]c32)[C@H](O)[C@@H]1O
active: Potency [11] 13.3 µM
inactive: outcome [1] | Potency [2] | outcome [3] | outcome [4] | outcome [5] | Potency [6] | outcome [7] | Potency [8] | Potency [9] | Potency [17]

CC1(C)O[C@@H]2C[C@H]3[C@@H]4C[C@H](F)C5=CC(=O)C=C[C@]5(C)[C@H]4[C@@H](O)C[C@]3(C)[C@]2(C(=O)CO)O1
inactive: fluorescence, % of fluorescein [1] -0.126% [at 18.6 µM] | fluorescence, % of fluorescent control [2] -0.131% [at 18.6 µM] | activity change [3] -0.178% [at 18.6 µM] | fluorescence, % of fluorescent control [4] -0.673% [at 18.6 µM] | fluorescence, % of Rose Bengal [5] -0.32% [at 18.6 µM] | fluorescence, % of fluorescent control [6] -0.0967% [at 18.6 µM] | fluorescence, % of fluorescein control [7] -0.129% [at 18.6 µM] | fluorescence, % of fluorescent control [8] -0.0461% [at 18.6 µM] | Potency [17] | Potency [11] | Potency [12] | Potency [18]
active: Potency [9] 1.29 µM [inconclusive]
